Laboratory results reported in PubChem BioAssay AID588800 (Johns Hopkins Ion Channel Center, 2011).

Molecular target: Potassium voltage-gated channel subfamily KQT member 2 (Rattus norvegicus) (UniProt O88943)
Assay: rat KCNQ2 channel inhibition, SAR follow-up, selectivity assay for KCNK9 inhibitor project, cell-based, FluxOR thallium flux, CRC set 2 (AID 588800)
Conditions: KCNQ2-expressing cells; series mostly up to 30 µM; thallium flux ratio, lower = inhibition: at the top concentration;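 active = peak inhibition of the KCNQ2 potassium channel above 30% at some tested dose, plus a fitted dose response curve; inactive = no inhibition at any dose, or no curve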

Potassium voltage-gated channel subfamily KQT member 2 (Rattus norvegicus), sequence (O88943 whole entry, looked up): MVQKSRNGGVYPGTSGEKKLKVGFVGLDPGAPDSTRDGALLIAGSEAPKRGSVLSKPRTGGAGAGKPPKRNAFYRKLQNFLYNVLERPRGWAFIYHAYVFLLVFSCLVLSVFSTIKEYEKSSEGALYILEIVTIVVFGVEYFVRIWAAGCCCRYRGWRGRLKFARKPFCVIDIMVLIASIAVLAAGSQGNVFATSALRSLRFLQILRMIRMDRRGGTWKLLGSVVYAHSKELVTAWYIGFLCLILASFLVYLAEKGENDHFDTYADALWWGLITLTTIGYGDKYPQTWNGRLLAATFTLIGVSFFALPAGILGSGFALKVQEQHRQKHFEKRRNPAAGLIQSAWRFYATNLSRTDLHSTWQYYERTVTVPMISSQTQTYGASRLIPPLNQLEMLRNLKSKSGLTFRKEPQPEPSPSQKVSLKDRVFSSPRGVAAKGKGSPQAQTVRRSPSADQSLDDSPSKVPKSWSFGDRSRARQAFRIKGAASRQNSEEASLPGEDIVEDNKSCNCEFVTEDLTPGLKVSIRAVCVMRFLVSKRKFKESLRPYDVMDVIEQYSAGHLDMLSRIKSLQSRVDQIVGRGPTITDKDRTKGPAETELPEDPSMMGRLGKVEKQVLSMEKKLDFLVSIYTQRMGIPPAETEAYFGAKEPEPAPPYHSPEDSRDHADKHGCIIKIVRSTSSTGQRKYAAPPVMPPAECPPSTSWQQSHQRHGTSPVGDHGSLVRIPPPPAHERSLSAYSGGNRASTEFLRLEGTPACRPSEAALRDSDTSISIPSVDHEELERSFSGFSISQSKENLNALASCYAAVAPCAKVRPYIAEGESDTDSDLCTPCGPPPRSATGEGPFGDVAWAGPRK

Thallium flux ratio, lower = inhibition, inactive:
CCOc1ccccc1NC(=O)c1cccc(NC(=O)c2ccccc2C)c1 0.159
Cc1cccc(S(=O)(=O)Nc2cccc(NC(=O)c3ccccc3)c2)c1 0.195
COc1ccccc1NC(=O)c1cccc(NC(=O)c2ccccc2)c1 0.168
Cc1cccc(C(=O)Nc2cccc(NC(=O)c3ccc(C(C)(C)C)cc3)c2)c1 0.244
CCOc1ccccc1C(=O)Nc1cccc(NC(=O)c2ccccc2C(F)(F)F)c1 0.177
O=C(Nc1cccc(NC(=O)c2ccc(Cl)cc2)c1)c1ccccc1 0.153
CCOc1ccccc1NC(=O)c1cccc(NC(=O)c2cccc(C)c2)c1 0.176
Cc1cccc(C(=O)Nc2cccc(NC(=O)c3ccccc3Cl)c2)c1 0.173
O=C(Nc1cccc(NC(=O)c2ccsc2)c1)c1ccccc1 0.203
CC(C1CC2CCC1C2)n1c(-c2cccc(Cl)c2)n[nH]c1=S (stereo unspecified) 0.207
CC(C1CC2CCC1C2)n1c(C2CCOC2)n[nH]c1=S (stereo unspecified) 0.177
COc1ccccc1NC(=O)c1cccc(NC(=O)C2CCCCC2)c1 0.174
O=C(Nc1cccc(NC(=O)c2cccc(C(F)(F)F)c2)c1)c1ccccc1 0.145
CCOc1ccccc1NC(=O)c1cccc(C(=O)NC2CCCC2)c1 0.179
COc1ccc(-c2n[nH]c(=S)n2C(C)C2CC3CCC2C3)cc1 (stereo unspecified) 0.157
CCOc1ccccc1C(=O)Nc1cccc(NC(=O)c2cccc(C)c2)c1 0.16
CCOc1ccccc1NC(=O)c1cccc(NC(=O)c2cccc(Cl)c2)c1 0.168
Cc1cccc(C(=O)Nc2cccc(NC(=O)c3ccccc3OC(F)(F)F)c2)c1 0.178
O=C(Nc1ccccc1Cl)c1cccc(NC(=O)C2CCCC2)c1 0.161
COc1ccccc1C(=O)Nc1cccc(NC(=O)c2ccccc2)c1 0.162
Cc1ccc(-c2n[nH]c(=S)n2C(C)C2CC3CCC2C3)cc1 (stereo unspecified) 0.174
COc1cccc(C(=O)Nc2cccc(NC(=O)c3cccc(C)c3)c2)c1 0.169
CCOc1ccccc1C(=O)Nc1cccc(NC(=O)c2ccccc2OC)c1 0.172
CN(C)c1ccc(C(=O)Nc2cccc(NC(=O)c3ccccc3)c2)cc1 0.189
O=C(Nc1cccc(NC(=O)c2cccs2)c1)c1ccccc1 0.191
CCOc1ccccc1NC(=O)c1cccc(NC(=O)C(C)(C)C)c1 0.181
CC(C)n1c(-c2ccco2)n[nH]c1=S 0.167
Cc1ccccc1C(=O)Nc1cccc(NC(=O)c2ccccc2)c1 0.195
COc1ccccc1C(=O)Nc1cccc(NC(=O)c2ccccc2C(C)C)c1 0.177
Cc1cccc(C(=O)Nc2cccc(NC(=O)c3cccc(Cl)c3)c2)c1 0.163
Cc1cccc(C(=O)Nc2cccc(NC(=O)c3ccc(N(C)C)cc3)c2)c1 0.206
Cc1cccc(C(=O)Nc2cccc(NC(=O)c3ccc(Cl)cc3)c2)c1 0.192
CCOc1ccccc1C(=O)Nc1cccc(NC(=O)C2CCCC2)c1 0.144
O=C(Nc1cccc(NC(=O)c2ccoc2)c1)c1ccccc1 0.171
O=C(Nc1cccc(NC(=O)c2ccccc2C(F)(F)F)c1)c1ccccc1 0.218
CCOc1ccccc1NC(=O)c1cccc(NC(=O)c2cccc(OC)c2)c1 0.172
